# Measured values: the supplement of paper PMC8047044
# System: Neuro-2a
# Assay: neurite formation score, plate-normalized to DMSO control mean 5.04 (score (0-8 scale)); higher = more or longer neurites
# Details: 0.1 µM
# Method: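 Neuro-2a mouse neuroblastoma cells in PLL-coated 96-well plates were pre-treated for 1 h in DMEM(+) with each kinase inhibitor at 0.1 µM, then switched to serum-free DMEM(-) with inhibitor to induce neurite outgrowth and fixed about 2-3 h later. Three blinded observers scored neurite formation from 0 (no neurites) to 8 (long neurites on almost all cells).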
row,SMILES,neurite formation score
1,CN(C)Cc1cccc(N=C(c2ccccc2)c2c(O)[nH]c3cc(C(N)=O)ccc23)c1,4.54
2,CCn1cc(-c2ccnc3[nH]c(-c4cccc(CN(C)C)c4)cc23)c(-c2ccc(NC(=O)N(C)C)cc2)n1,5.25
3,CNC(=O)c1cc(Oc2ccc(NC(=O)Nc3cc(C(C)(C)C)nn3-c3ccc4ncccc4c3)c(F)c2)ccn1 [DCC-2036 (Rebastinib)],3.92
4,CCOC(=O)c1cnc2ccc(-c3cncc(NS(=O)(=O)c4ccccc4)c3)cn12,0.0843
5,O=C(NCc1cccc(O)c1)Nc1nc(-c2ccncc2)cs1,5.25
6,CNC(=O)c1cc(Oc2ccc(NC(=O)c3cccc(C(F)(F)F)c3)cc2)ccn1,5.54
7,CC(C)(C)n1nc(-c2ccc(Cl)cc2)c2c(N)ncnc21,3.88
8,CN(C)C/C=C/C(=O)Nc1cc2c(Nc3ccc(F)c(Cl)c3)ncnc2cc1O[C@H]1CCOC1 [Afatinib dimaleate],4.38
9,C[C@H](NC(=O)/C(C#N)=C/c1cccc(Br)n1)c1ccccc1,4.58
10,CCc1cc(Nc2nccc(-c3c(-c4ccc(OC)c(C(=O)Nc5c(F)cccc5F)c4)nc4ccccn34)n2)c(OC)cc1N1CCC(N2CCN(S(C)(=O)=O)CC2)CC1,4.71
11,OCCn1cc(-c2cnc3nnn(Cc4ccc5ncccc5c4)c3n2)cn1,3.25
12,CC(C)[C@H](CO)Nc1nc(Nc2cccc(Cl)c2)c2ncn(C(C)C)c2n1 [Purvalanol A],5.08
13,O=C(c1ccc(Nc2nccc(-c3cc4ccccc4s3)n2)cc1)N1CCC(N2CCCC2)CC1 [IKK-16 (IKK Inhibitor VII)],3.75
14,CNC(=O)c1ccccc1Sc1ccc2c(/C=C/c3ccccn3)n[nH]c2c1,4.54
15,CCS(=O)(=O)Nc1ccc2[nH]c(O)c(C(=Nc3ccc(CN4CCCCC4)cc3)c3ccccc3)c2c1 [Hesperadin],3.92
16,O=C(O)[C@]1(Cc2cccc(Nc3nccs3)n2)CC[C@@H](Oc2cccc(Cl)c2F)CC1,3.92
17,Clc1ccc(Nc2nnc(Cc3ccncc3)c3ccccc23)cc1 [Vatalanib],4.92
18,COc1ccc(S(=O)(=O)N(CCO)c2ccccc2CN(C)C/C=C/c2ccc(Cl)cc2)cc1 [KN-93 Phosphate],4.42
19,Cc1cnc(Nc2ccc(OCCN3CCCC3)cc2)nc1Nc1cccc(S(=O)(=O)NC(C)(C)C)c1,3.58
20,Cc1c(NC(=O)OC[C@@H]2COCCN2)cn2ncnc(Nc3ccc4c(cnn4Cc4cccc(F)c4)c3)c12,3.71

row,SMILES,neurite formation score
1,CNC(=O)CN1CCC(Oc2cc3c(Nc4cccc(Cl)c4F)ncnc3cc2OC)CC1 [AZD8931 (Sapitinib)],4.25
2,"CCCCCCCCCCCCCC(=O)OC[C@H](CO)OC(=O)CCCCCCCCCCCCC [1,2-Dimyristoyl-sn-glycerol]",5.08
3,COc1cc2ncnc(Nc3ccc(O)c(Br)c3)c2cc1OC,5.09
4,Nc1ncnc2c1c(-c1cnc3[nH]ccc3c1)nn2C1CCCC1,4.42
5,Cc1ccc(-n2nc(C(C)(C)C)cc2NC(=O)Nc2ccc(OCCN3CCOCC3)c3ccccc23)cc1 [BIRB 796 (Doramapimod)],4.21
6,CC1=C(C(=O)Nc2cc3cn[nH]c3cc2F)C(c2ccc(C(F)(F)F)cc2)CC(=O)N1 (stereo not given),4.21
7,O=C(Nc1cccc(Nc2ncc(Br)c(NCCc3cnc[nH]3)n2)c1)N1CCCC1,4.71
8,Cc1ccc(C(=O)Nc2cccc(C(F)(F)F)c2)cc1Nc1nc(-c2cccnc2)nc2c1cnn2C,4.25
9,CNC(=O)c1cc(COc2nnc(Nc3ccc(Cl)cc3)c3ccoc23)ccn1 [Telatinib (BAY 57-9352)],4.92
10,C#Cc1cccc(Nc2ncnc3cc4c(cc23)OCCOCCOCCO4)c1 [Icotinib],5.09
11,COc1cccc(-c2cc(=O)c3ccccc3o2)c1N,5.04
12,CN(C)C(=O)c1cc2cnc(Nc3ccc(N4CCNCC4)cn3)nc2n1C1CCCC1,4.58
13,CCCS(=O)(=O)Nc1ccc(F)c(C(=O)c2c[nH]c3ncc(Cl)cc23)c1F,4.38
14,CC1(COc2ccc3c(c2)ncn3-c2ccc3cccc(N4CCC(N)CC4)c3n2)COC1,4.21
15,CCC[C@H](NC(=O)/C(C#N)=C/c1cccc(Br)n1)c1ccccc1,4.21
16,Cn1cnc(=N)c2[nH]cnc21 [3-Methyladenine],4.88
17,O=C1c2ccccc2-c2n[nH]c3cccc1c23,3.92
18,Cn1cc(-c2ccc3c(c2)CCN3C(=O)Cc2cccc(C(F)(F)F)c2)c2c(N)ncnc21,5.25
19,Cc1nc(-c2cn3c(n2)-c2ccc(-c4cnn(C(C)(C)C(N)=O)c4)cc2OCC3)n(C(C)C)n1,4.92
20,Cn1cc(-c2ccc3nnc(Sc4ccc5ncccc5c4)n3n2)cn1,5.04
